Screens from PubChem BioAssay.
ALDH1A1 inh – ALDH1A1 (human) enzyme inhibition | Purified ALDH1A1, NADH fluorescence, propionaldehyde substrate | Potency, µM (titrated, usually from 75.3 µM), actives largely listed as inhibitors | 7.3% of 220,000 active | P00352
LMNA splice mod – modulators of lamin A splicing | 0.01% of 200,000 active | AID 1487 | Potency, µM (top dose mostly 46.1 µM), hits mostly inhibitors | HeLa LMNA splicing GFP/RFP minigene ratio, 48 h; active means well fitted inhibition curve with a large enough effect in the signal ratio, with a control signal flat, not every such curve was filed as active; inconclusive means small, poorly fitted or top-dose-only effect, or effect the other way, or a change in a side signal; the % refers to the signal ratio
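S3 HeLa stable clones carrying a lamin A-EGFP splicing minigene plus DsRed2 were seeded at 600 cells/well in Opti-MEM with 2% FBS, pin-dosed and incubated 48 h at 37°C. Acumen cytometry (488 nm) gave the GFP/RFP total-intensity ratio.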
12-hLO inh – blocks human 12-lipoxygenase activity. P18054. purified 12-hLO, xylenol orange hydroperoxide absorbance. Potency, µM (doses to about 57.1 µM), hits mostly inhibitors. 0.12% of 150,000 active. AID 1452; active means well fitted inhibition curve with a large enough effect; inconclusive means small, poorly fitted or top-dose-only effect; further: nearly all actives have a fitted effect of over 55% in size
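Purified human 12hLO (150 nM final) was preincubated with compounds for 15 min at room temperature in 25 mM Hepes pH 7.0, 0.01% Triton X-100, then reacted with 40 uM arachidonic acid for 30 min. Hydroperoxide was detected with ferrous iron/xylenol orange.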
PNC inhibitor – perinucleolar compartment assembly inhibition; PC3M PTB-GFP, PNC prevalence imaging, 16 h; stronger effect = lower value; activity change (PNC), negative = inhibition, % at 10 µM; 3.1% of 140,000 active; AID 2417;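 active means readout at or below -70, meaning at least 70% loss of cells showing the perinucleolar compartment, a nuclear body marking cancer cells; inconclusive means readout between -30 and a set limit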
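Compounds are pinned in duplicate onto adhered PC3M cells stably expressing GFP-tagged PTB and incubated 16 h at 37 C. Cells are then fixed, nuclei stained with Hoechst, and PNC-positive cells counted.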
HPGD inh – blocks human HPGD enzyme activity; P15428; 4.3% of 150,000 active; Potency, µM, usual class: inhibitors; purified HPGD, NADH fluorescence kinetic, PGE2 substrate
Target sequence (P15428 whole entry, looked up): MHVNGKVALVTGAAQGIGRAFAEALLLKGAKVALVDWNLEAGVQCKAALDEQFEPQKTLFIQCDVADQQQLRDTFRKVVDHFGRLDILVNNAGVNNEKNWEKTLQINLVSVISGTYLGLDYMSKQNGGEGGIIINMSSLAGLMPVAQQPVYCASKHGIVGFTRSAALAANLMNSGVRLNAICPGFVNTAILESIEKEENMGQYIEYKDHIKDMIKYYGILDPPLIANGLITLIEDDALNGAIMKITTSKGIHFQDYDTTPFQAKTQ
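NADH formation kinetics: reaction with 30 uM PGE2 and 1 mM NAD+ (final), 20 nM enzyme, Tris-HCl pH 8 with Tween 20, after 15 min compound preincubation at room temperature. Fluorescence change, last versus first of five reads.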
A number is an active result; i = inactive; ? = inconclusive; nt = not tested or not shown; [ ] = another dose, or the depositor's remark. The list is not random: actives were taken first. Their share in the collection is about 10%. Unless noted, the call rests on the fitted dose curve; in most records, active means well fitted inhibition curve with a large enough effect (not every such curve was filed as active); inconclusive means small, poorly fitted or top-dose-only effect, or another doubt; inactive means no such curve, though single readings can be large or run the other way.

SMILES | ALDH1A1 inh | LMNA splice mod | 12-hLO inh | PNC inhibitor | HPGD inh
COc1ccc(NC(=O)Cc2ccccc2)cn1 | i | nt | nt | nt | nt
CCCn1c(N)c(C(=O)CSc2nnc(Cc3ccccc3)o2)c(=O)n(C)c1=O | i | ? | i | -100 | i
CC1CCN(C(=S)c2cn(Cc3cccc(F)c3)c3ccccc23)CC1 | ? | ? | i | i | i
O=S(=O)(NCC(c1ccco1)N1CCN(c2ccccc2)CC1)c1ccccc1 (configuration not stated) | nt | i | nt | nt | nt
O=C(NCc1ccccc1Cl)C1CCN(C(=O)c2sccc2-n2cccc2)CC1 | 1.4µM | i | i | i | i
COc1ccc(/C=N/n2cnn(Cc3ccccc3Cl)c2=S)cc1OC | ? | i | nt | nt | nt
C/C(CCC(=O)OC[C@@H]1O[C@H](C#Cc2ccccc2)C=C[C@@H]1Oc1ccc(C)cc1)=N/O[C@@H](C)c1cc(-c2c(C)cc(C)cc2C)no1 | i[13.5 µM] | nt | nt | nt | nt
Cc1ccc(O)c(-c2cc(-c3cccc(F)c3)n[nH]2)c1 | i | i | i | i | 16µM
Cc1ccccc1C(=O)NCC(=O)NNC(=S)NC(=O)c1ccccc1 | ? | i | i | -83 | i
Cc1cccc(N(CC(=O)NCc2ccco2)C(=O)CCC(=O)Nc2nccs2)c1 | i | i | nt | nt | nt
O=C1CC(N2CCN(c3ccc(S(=O)(=O)N4CCCC4)cc3)CC2)C(=O)N1c1ccc(F)cc1 (configuration not stated) | ? | i | i | i | i
CCCCc1nn2c(=O)cc(COC(=O)c3ccc(NC(=O)C(CC)CC)cc3)nc2s1 | nt | i | nt | nt | nt
Cc1ccc(NC(=S)N2CCC(c3ccc(C)cc3)C2)cc1 (configuration not stated) | 28.2µM | nt | nt | nt | nt
CC(=O)c1cccc(S(=O)(=O)NC2CCCCCC2)c1 | 10µM | ? | i | i | i
CCn1c2ccccc2c2cc(N=C3SC(CC(=O)Nc4ccccc4OC)C(=O)N3CCOC)ccc21 (configuration not stated) | i | i | i | -97.9 | i
O=[N+]([O-])c1cc(S(=O)(=O)Nc2ccccc2)ccc1-n1nnc2ccccc21 | ? | ? | i | -114 | i
Cc1cc(C(=O)c2ccccc2)c(NC(=O)CN2CCOCC2)s1 | i | i | i | i | i
COC(=O)C1=C(C(=O)OC)[C@@H]2N(C)c3ccc(OC)cc3[C@@]23C[C@@H](C(=O)OC)N(S(=O)(=O)c2ccc4c(c2)OCCN4C)C3=N1 | i[13.5 µM] | i[9.22 µM] | i[11.4 µM] | nt | i
Cc1cc(/C=C2/NC(=O)N(Cc3ccccc3F)C2=O)c(C)n1C(C)C | 2µM | ? | i | ? | i
CC(=O)Nc1cccc2c1C(=O)N(c1cccc(OC(C)=O)c1)C2=O | i | i | nt | nt | nt
Cc1ccc(S(=O)(=O)CC(=O)Nc2nc3c(C)cc(C)cc3s2)cc1 | nt | i | nt | nt | nt
CCOC(=O)c1[nH]c(CSc2nnnn2-c2ccccc2C)c(C(=O)OCC)c1C | 3.5µM | i | i | ? | i
CN(C)c1ccc(N/C=C/C(=O)c2ccc(F)cc2)cc1 | i | i | i | i | i
Cc1ccc(-c2nnc(N3CCN(C(=O)c4ccco4)CC3)c3ccccc23)cc1 | 14µM | ? | i | ? | i
CCn1c(=O)cc(OCC(=O)N2CCCCCC2)c2ccccc21 | ? | i | i | ? | 32µM
SMILES | ALDH1A1 inh | LMNA splice mod | 12-hLO inh | PNC inhibitor | HPGD inh
O=C(Nc1ccccc1)N1CC[C@@]2(CCCN(C(=O)c3ccncc3)C2)C1 | i | nt | i | nt | i
O=C(CSCc1c(Cl)cccc1Cl)NCc1ccco1 | ? | i | i | i | 8.9µM
O=C(CNC(=O)c1cccc(F)c1)N/N=C/c1cc(Br)ccc1OC(=O)/C=C/c1ccco1 | ? | ? | i | -80.9 | i
CC(=O)OCC1OC(C#Cc2ccc(Br)cc2)C=CC1OC(C)=O (configuration not stated) | i[13.5 µM] | nt | nt | nt | nt
Cc1ccc(C)n1-n1cnc2sc3c(c2c1=O)CCCCC3 | ? | i | i | i | i
O=C(Nc1ccc2ccccc2c1)c1cn(-c2ccccc2)nc1-c1cccs1 | ? | ? | i | i | ?
O=C(Nc1ccc(Br)cc1)N1CCCCCCC1 | i | i | i | ? | i
O=C(NCc1ccccc1)c1ccc(Oc2ccc(C(=O)NCc3ccccc3)cc2)cc1 | i | i | i | i | 12.6µM
O=C(C[n+]1cccc(O)c1)Nc1ccc(Br)cc1 | i | i | nt | nt | nt
O=C(CSc1nc(O)cc(=O)n1-c1ccccc1)NC1CCCCC1 | 25µM | i | i | i | i
COc1cccc2sc(NC(=O)CS(=O)(=O)c3ccc(C)cc3)nc12 | nt | i | nt | nt | nt
CC1CCCCN1S(=O)(=O)c1ccc(NC(=O)CSc2nnnn2C)cc1 (configuration not stated) | 22µM | i | i | i | i
O=C(Cc1cccs1)N1CCC(c2nc3c(nnn3Cc3ccccc3Cl)c(=O)[nH]2)CC1 | ? | i | i | i | 16µM
C/C(=N\NS(=O)(=O)c1ccc(C)c([N+](=O)[O-])c1)c1ccc2c(c1)OCO2 | 22.4µM | nt | nt | nt | nt
COc1ccc(NC(=O)c2cc3c(s2)CCC(C)C3)cc1S(=O)(=O)N1CCOCC1 (configuration not stated) | 16µM | ? | i | ? | i
Cc1ccc(S(=O)(=O)NNC(=O)c2cnn(-c3ccccc3)c2-n2cccc2)cc1 | 0.178µM | i | i | i | i
O=C(c1cc(-c2ccco2)on1)N1CCc2ccccc2C1 | 7.94µM | i | i | i | 11.2µM
Cc1ccc(S(=O)(=O)N2CCN(S(=O)(=O)N3CCOCC3)CC2)c(C)c1 | 13µM | i | i | i | i
COc1ccc(OC)c(N2C(N)=NC(N)=NC23CCCC3)c1 | 22µM | i | i | i | nt
O=C(Nc1ccon1)c1csc2ccccc12 | ? | ? | i | i | 25µM
O=C(N/N=C/c1ccccc1)c1ccc(N2CCOCC2)c([N+](=O)[O-])c1 | ? | ? | i | i | i
COc1cccc2cc(C(C)=O)c(=O)oc12 | i | i | i | i | i
Cc1[nH]c2ccccc2c1C(=O)COC(=O)Cn1c(C(F)(F)F)nc2ccccc21 | i | ? | i | -105 | i
COc1ccccc1C(=O)N/C(=C\c1ccccc1)C(=O)NC(C)C(=O)O (configuration not stated) | i | nt | nt | nt | nt
Cc1ccc(N2CC(NC(=O)c3ccc(S(=O)(=O)N4CCOCC4)cc3)CC2=O)cc1 (configuration not stated) | nt | i | nt | nt | nt
SMILES | ALDH1A1 inh | LMNA splice mod | 12-hLO inh | PNC inhibitor | HPGD inh
O=S(=O)(NC1c2cccc3cccc(c23)C1Sc1ncccn1)c1ccc(Cl)cc1 (configuration not stated) | ? | i | i | i | i
Cc1ccc(/C=N/NC(=O)CCSc2ccccc2)cc1 | i | i | i | i | i
COc1cc2c(cc1O)-c1ccccc1CN(C)C2 | i | nt | nt | nt | i
Oc1ccc2c(c1-c1c(O)c(Br)cc3c1CCCC3)CCCC2 | i | nt | nt | nt | i
COc1ccc(C)cc1NC(=O)CN1CCN(S(=O)(=O)c2ccc(C(C)C)cc2)CC1 | 5µM | i | i | ? | i
COc1c(CC(=O)c2cc3c(cc2O)OC(C)(C)C(O)C3)ccc2c1C=CC(C)(C)O2 (configuration not stated) | ? | nt | i | nt | i
